# SARS PLP yeast = qHTS of Yeast-based Assay for SARS-CoV PLP; S. cerevisiae expressing SARS-CoV PLpro, growth rescue; Potency, µM (titrated, usually from 32.9 µM), for inactives: at the highest dose activity, positive = growth rescue, usual class: activators; 0.19% of 330,000 active; AID 485353, 2010; calls by dose curve; further: potency means the concentration at half of the fitted maximal effect; 0% is about no effect; nearly all actives have a fitted effect of over 55% in size
# AMA1 RON2 block = qHTS for Inhibitors of AMA1-RON; Towards Development of Antimalarial Drug Lead: Primary Screen; 0.2% of 360,000 active; Plasmodium falciparum AMA1 (3D7) - RON2 peptide interaction; Potency, µM (highest dose often 58.2 µM), inactives show at the top dose activity change, negative = inhibition, actives largely listed as inhibitors; AlphaScreen AMA1-biotinylated RON2 peptide binding;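 further: potency means the concentration at half of the fitted maximal effect; 0% = vehicle wells and -100% = peptide control; nearly all actives have a fitted effect of over 45% in size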
#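 AMA1 (3D7) with his tag at 25 nM final met compounds first, then biotinylated RON2 peptide at 25 nM; detection used donor plus acceptor beads, 10 µg/mL apiece, read by AlphaScreen after 30 min at room temperature.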
# Pf growth 96h = Primary qHTS for delayed death inhibitors of the malarial parasite plastid, 96 hour incubation; P. falciparum luciferase reporter growth, 96 h; Potency, µM (titrated, usually from 28.7 µM), for the others: at the highest dose activity change, negative = inhibition, most hits filed as inhibitors; 6.9% of 320,000 active; AID 504834, 2011; further: potency means the concentration at half of the fitted maximal effect; on the % scale 0 is the no-effect control and ±100 the full control effect
#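 Compounds incubated with erythrocytes infected by luciferase-expressing P. falciparum (2% hematocrit, 0.05% parasitemia final) for 96 hours, 37 C in 5% CO2. Growth inhibition scored as decreased luciferase luminescence.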
# Cycloheximide cs = Cycloheximide Counterscreen for Small Molecule Inhibitors of Shiga Toxin. cell reporter, cycloheximide protein synthesis inhibition counterscreen. max response, %. 12% of 300,000 active. AID 2314, 2010; in the data active means max response mostly above about 13%, no sharp cut-off; inactive means mostly below about 14%; further: read at 38.3 µM for the half of the compounds with a filed dose; 0% is about no effect
# Shiga inhibitor = A qHTS for Small Molecule Inhibitors of Shiga Toxin; Vero cells, Shiga toxin protein synthesis inhibition reporter; inhibition, % at 38.7 µM; 9.2% of 290,000 active; AID 2315, 2010; in the data active means inhibition mostly above about 28%, no sharp cut-off; inactive means mostly below about 43%; further: 0% is about no effect
# Pf growth 48h = Primary qHTS for delayed death inhibitors of the malarial parasite plastid, 48 hour incubation; Potency, µM (series often up to 28.7 µM), without a hit: at the top dose activity change, negative = inhibition, usual class: inhibitors; 5.9% of 310,000 active; P. falciparum luciferase growth in erythrocytes, 48 h; AID 504832, 2011; further: potency means the concentration at half of the fitted maximal effect; on the % scale 0 is the no-effect control and ±100 the full control effect
#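 Parasite viability was followed by luminescence of a genomically integrated firefly luciferase. Cultures held 0.1% parasitemia at 2% hematocrit (final), incubated under 5% CO2 at 37 C.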
# * hit, by the source's call; ? = inconclusive; . = not tested or not shown; + = active, no number; [ ] = another dose, or the depositor's remark. This is a sample that favours compounds with a hit; in the whole collection about 19% have one here. Unless noted, the call rests on the fitted dose curve; in most records, active means well fitted curve in the direction sought with a large enough effect; inconclusive means small, poorly fitted or top-dose-only effect, or another doubt; inactive means no such curve, though single readings can be large; an effect the other way counts as inactive or inconclusive.
SMILES,SARS PLP yeast,AMA1 RON2 block,Pf growth 96h,Cycloheximide cs,Shiga inhibitor,Pf growth 48h
COc1ccc(NC(=O)C[C@H]2C(=O)N(c3ccc(OC)cc3)C[C@@H]2C)cc1,.,12%,.,.,.,.
COc1ccc(OC)c2sc(NC(=O)C3CC3)nc12,2%,9%,-24%,-5,-16,.
COc1ccc(C2C(C(N)=O)=C(C)Nc3nc(CCCO)nn32)cc1 (stereo not drawn),0%,5%,14%,-3,-8,8%
Cc1noc(C)c1C(=O)N1CCC1(C)C(=O)NS(=O)(=O)c1cccc(F)c1 (stereo not drawn),.,5%,.,.,.,.
COc1ccc(C2CC(=O)C3=C(C2)Nc2ncnn2C3c2ccccc2C)c(OC)c1 (stereo not drawn),5%,-4%,8.3µM*,0,-20,7.4µM*
CC(C)C(NC(=O)C1CCCCC1)C(=O)Nc1ccc2c(c1)OCCO2 (stereo not drawn),9%,-2%,?,63*,+,85%
CCOC(=O)c1c(NC(=O)C2COc3ccccc3O2)sc2c1CCN(Cc1ccccc1)C2 (stereo not drawn),-56%,-1%,2.3µM*,-2,-10,4.7µM*
Cc1[nH]c2ccc(C(=O)NC3CCC(C)CC3)cc2c1C (stereo not drawn),8%,12%,?,26*,58*,12%
COc1ccc([C@H]2CC(=O)C=C(c3cc4ccccc4c4ccccc34)C2)cc1,-1%,-10%,?,.,.,7%
CCOC(=O)c1ccc(NCc2ccc3c(c2)OCO3)cc1,-13%,11%,-9%,35*,66*,31%
c1c2c(cc3sc(N4CCOCC4)nc13)OCO2,-7%,-20%,21%,43*,56*,0%
CN1/C(=C/c2cccc[n+]2CCO)Sc2ccccc21,0%,-7%,?,1,-9,?
Cc1cccc(-c2cc(C(=O)Nc3ccncc3)c3ccccc3n2)c1,-8%,-7%,2.3µM*,8.4*,-2,1µM*
Cc1cc(C2=NNC(=NCCc3ccccc3)SC2)c(C)n1CC1CCCO1 (stereo not drawn),3%,45%,?,46*,194*,?
COc1ccc(C2(c3ccc(OC)cc3)NC(=O)N(CC(=O)N3CCOCC3)C2=O)cc1,2%,-2%,5%,.,.,0%
O=C(NC(CC(=O)N1CCCC(C(F)(F)F)C1)c1ccccc1)c1ccccc1Cl (stereo not drawn),-5%,-11%,?,-11,-20,15%
COC(=O)c1cc2oc(C)cc2n1CC(=O)Nc1ccc(OC)c(OC)c1OC,10%,.,?,-3,-4,1.7µM*
CCn1nnc(NC(=O)c2ccc(Br)o2)n1,-23%,-23%,-3%,4,27,25%
COc1cc(Br)cc(C(=O)N2CCc3ccccc32)c1OC,.,0%,.,.,.,.
COc1cccc(OC)c1C(=O)Nc1cc(C)on1,5%,-9%,?,6,2,-6%
O=C(Cc1ccccc1)N/N=C/c1ccccc1Cl,-4%,3%,?,41*,53,-23%
CCCOC(=O)c1cccc(Nc2nc(-c3cccnc3)nc3ccccc23)c1,6%,6%,0%,0,12,9.3µM*
COc1ccc(Nc2nnc(-c3ccc(O)cc3)c3ccccc23)cc1C(N)=O,1%,-11%,?,-1,23,-23%
CCOC(=O)c1nn(-c2ccc(F)cc2)c(=O)c2c(N)scc12,0%,-3%,16%,19*,19,?
Cc1cc(OCc2nnc(SCC(=O)O)n2-c2ccccc2)ccc1Cl,2%,-7%,-25%,-1,-8,7%
COc1ccc(OCc2cc(/C=N\NC(=O)c3ccccc3)ccc2OC)cc1,-3%,7%,?,33*,72*,-27%
CCOC(=O)c1cc(-c2ccccc2)sc1NC(=S)Nc1cc(C)ccn1,-6%,1%,13µM*,-2,-22,?

# Bioassay records: PubChem BioAssay, National Center for Advancing Translational Sciences (NCATS)
